Assay results: PubChem BioAssay (Tox21)
“And” between values parts separate entries of the source, which are not always exact repeats. Identical values can stand only once. Results filed as inconclusive are left out. The source made the active and inactive calls. Unless noted, calls follow the shape of the dose curve; as a rule, active = well fitted curve in the direction sought with a large enough effect in the repeat runs; inconclusive = weak or mixed curves; inactive = no such curve, though single readings can be large; an effect the other way counts as inactive or inconclusive.

Columns and labels:
[1] = target: Acetylcholinesterase (Homo sapiens) (UniProt P22303); test: Acetylcholinesterase (AChE) small molecule antagonists: enzyme-based qHTS assay (AID 1347397; calls by dose curve; also: nearly all actives have a fitted effect of over 55% in size); conditions: Potency: AChE enzyme activity inhibition
Sequence of Acetylcholinesterase (Homo sapiens) (P22303 whole entry, looked up): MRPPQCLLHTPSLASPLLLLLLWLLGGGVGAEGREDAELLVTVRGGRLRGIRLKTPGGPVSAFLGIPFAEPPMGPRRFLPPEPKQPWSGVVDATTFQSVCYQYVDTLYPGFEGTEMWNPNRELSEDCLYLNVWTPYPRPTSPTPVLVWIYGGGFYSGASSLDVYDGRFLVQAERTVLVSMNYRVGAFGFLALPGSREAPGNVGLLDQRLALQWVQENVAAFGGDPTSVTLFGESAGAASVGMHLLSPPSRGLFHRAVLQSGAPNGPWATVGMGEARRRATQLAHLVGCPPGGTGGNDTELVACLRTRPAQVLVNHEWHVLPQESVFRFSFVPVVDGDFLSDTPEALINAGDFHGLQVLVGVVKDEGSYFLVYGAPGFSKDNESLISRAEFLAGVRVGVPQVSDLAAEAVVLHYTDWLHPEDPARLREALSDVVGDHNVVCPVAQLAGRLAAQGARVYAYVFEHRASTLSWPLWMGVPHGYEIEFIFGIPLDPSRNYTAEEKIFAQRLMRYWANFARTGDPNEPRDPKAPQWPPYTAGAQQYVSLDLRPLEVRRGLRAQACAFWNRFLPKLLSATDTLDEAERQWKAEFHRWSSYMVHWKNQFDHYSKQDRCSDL
Procedure, shortened: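 In this quantitative HTS, compounds from the Tox21 10K collection were preincubated 30 min at ambient temperature with recombinant human AChE dispensed at 50 mU/mL. Hydrolysis of acetylthiocholine was then followed for 10 min by DTNB colour development.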

[2] = target: Acetylcholinesterase (Homo sapiens) (UniProt P22303); test: Acetylcholinesterase (AChE) small molecule antagonists: fluorescence cell-based qHTS assay (AID 1347398; calls by dose curve; also: nearly all actives have a fitted effect of over 50% in size); conditions: Potency: AChE activity
Procedure, shortened: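 Cells (SH-SY5Y) attached overnight, were dosed with compound or DMSO vehicle for 30 min at 37 C, and then incubated 40 min at room temperature with acetylthiocholine and Thiolite Green; green fluorescence indexed AChE activity.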

[3] = target: Acetylcholinesterase (Homo sapiens) (UniProt P22303); test: Acetylcholinesterase (AChE) small molecule antagonists: enzyme-based qHTS assay with human liver microsomes (AID 1347399; calls by dose curve; also: nearly all actives have a fitted effect of over 60% in size); conditions: Potency: qHTS inhibition
Procedure, shortened: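 Recombinant human AChE (50 mU/mL in the enzyme mix) and human liver microsomes (0.25 mg/mL final) were preincubated with compound and NADPH (0.25 mg/mL final) for 30 min at 37 C. Acetylthiocholine/DTNB was then added; thiocholine was read colorimetrically after 10 min at room temperature.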

[4] = target: Cytochrome P450 2D6 (Homo sapiens) (UniProt P10635); test: Cytochrome P450 Family 2 Subfamily D Member 6 (CYP2D6) small molecule antagonists: luciferase reporter qHTS assay (AID 1671196); also: nearly all actives have a fitted effect of over 50% in size; as to activity change, negative = inhibition: series mostly up to about 120 µM
Sequence of Cytochrome P450 2D6 (Homo sapiens) (P10635 whole entry, looked up): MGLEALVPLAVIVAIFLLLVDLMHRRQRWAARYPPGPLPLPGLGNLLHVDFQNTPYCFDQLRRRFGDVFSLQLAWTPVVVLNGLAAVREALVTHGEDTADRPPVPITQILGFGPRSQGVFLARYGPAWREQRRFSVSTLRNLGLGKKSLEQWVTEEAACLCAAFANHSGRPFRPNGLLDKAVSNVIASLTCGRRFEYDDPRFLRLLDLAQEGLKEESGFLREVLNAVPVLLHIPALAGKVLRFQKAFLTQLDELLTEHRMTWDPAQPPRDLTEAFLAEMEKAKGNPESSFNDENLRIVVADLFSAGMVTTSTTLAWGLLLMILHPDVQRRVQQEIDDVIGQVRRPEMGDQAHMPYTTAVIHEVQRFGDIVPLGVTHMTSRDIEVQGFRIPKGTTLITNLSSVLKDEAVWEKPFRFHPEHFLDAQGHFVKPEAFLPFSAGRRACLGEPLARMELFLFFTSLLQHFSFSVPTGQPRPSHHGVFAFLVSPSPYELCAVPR
Procedure, shortened: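 Room-temperature luminescent CYP2D6 activity assay: compound preincubated 10 min with enzyme–substrate mix, NADPH-initiated reaction 1 h, detection reagent 20 min before reading.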

[5] = target: Cytochrome P450 2C19 (Homo sapiens) (UniProt P33261); test: Cytochrome P450 Family 2 Subfamily C Member 19 (CYP2C19) small molecule antagonists: luciferase reporter qHTS assay (AID 1671197); also: nearly all actives have a fitted effect of over 65% in size; as to activity change, negative = inhibition: series mostly up to about 120 µM
Sequence of Cytochrome P450 2C19 (Homo sapiens) (P33261 whole entry, looked up): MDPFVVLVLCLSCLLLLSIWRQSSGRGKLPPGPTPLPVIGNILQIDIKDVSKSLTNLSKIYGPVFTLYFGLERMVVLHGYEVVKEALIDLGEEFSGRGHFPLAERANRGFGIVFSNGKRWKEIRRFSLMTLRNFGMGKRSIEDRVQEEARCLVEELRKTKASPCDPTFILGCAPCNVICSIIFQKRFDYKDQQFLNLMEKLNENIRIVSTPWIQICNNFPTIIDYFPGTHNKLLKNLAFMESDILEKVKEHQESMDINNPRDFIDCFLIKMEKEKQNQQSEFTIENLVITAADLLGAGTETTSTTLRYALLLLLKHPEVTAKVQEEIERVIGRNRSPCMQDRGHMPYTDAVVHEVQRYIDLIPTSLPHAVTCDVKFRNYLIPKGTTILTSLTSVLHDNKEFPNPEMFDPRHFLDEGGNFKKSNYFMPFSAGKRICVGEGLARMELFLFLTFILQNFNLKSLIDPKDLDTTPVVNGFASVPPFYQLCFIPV
Procedure, shortened: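 Luminescent readout of CYP2C19 activity: luciferin product detected 20 min after adding detection reagent. Before that, compound and enzyme-substrate mix preincubated 10 min at room temperature; NADPH-regenerating system started a 1 h, 37C reaction. Ketoconazole as positive control.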

[6] = target: Cytochrome P450 2C9 (Homo sapiens) (UniProt P11712); test: Cytochrome P450 Family 2 Subfamily C Member 9 (CYP2C9) small molecule antagonists: luciferase reporter qHTS assay (AID 1671198); also: nearly all actives have a fitted effect of over 50% in size; as to activity change, negative = inhibition: series mostly up to about 120 µM
Sequence of Cytochrome P450 2C9 (Homo sapiens) (P11712 whole entry, looked up): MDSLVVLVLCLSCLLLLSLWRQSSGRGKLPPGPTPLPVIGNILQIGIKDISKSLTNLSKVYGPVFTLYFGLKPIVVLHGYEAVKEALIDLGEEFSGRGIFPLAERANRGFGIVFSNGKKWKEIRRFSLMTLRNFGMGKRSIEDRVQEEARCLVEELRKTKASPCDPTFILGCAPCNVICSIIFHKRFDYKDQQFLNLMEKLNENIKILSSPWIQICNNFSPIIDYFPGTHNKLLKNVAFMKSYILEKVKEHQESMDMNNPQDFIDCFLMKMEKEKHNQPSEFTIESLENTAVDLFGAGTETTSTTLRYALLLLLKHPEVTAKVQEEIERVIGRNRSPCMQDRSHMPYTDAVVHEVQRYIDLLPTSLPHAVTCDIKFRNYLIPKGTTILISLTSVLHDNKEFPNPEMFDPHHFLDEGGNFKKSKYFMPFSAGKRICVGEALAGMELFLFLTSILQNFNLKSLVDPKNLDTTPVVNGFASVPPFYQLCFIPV
Procedure, shortened: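 P450-Glo proluciferin substrate with CYP2C9 enzyme; 10 min RT preincubation, then NADPH regeneration 1 h at 37C; luciferin detection reagent 20 min RT, luminescence in relative luminescence units.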

[7] = target: Cytochrome P450 1A2 (Homo sapiens) (UniProt P05177); test: Cytochrome P450 Family 1 Subfamily A Member 2 (CYP1A2) small molecule antagonists: luciferase reporter qHTS assay (AID 1671199); also: nearly all actives have a fitted effect of over 50% in size; as to activity change, negative = inhibition: series mostly up to about 120 µM
Sequence of Cytochrome P450 1A2 (Homo sapiens) (P05177 whole entry, looked up): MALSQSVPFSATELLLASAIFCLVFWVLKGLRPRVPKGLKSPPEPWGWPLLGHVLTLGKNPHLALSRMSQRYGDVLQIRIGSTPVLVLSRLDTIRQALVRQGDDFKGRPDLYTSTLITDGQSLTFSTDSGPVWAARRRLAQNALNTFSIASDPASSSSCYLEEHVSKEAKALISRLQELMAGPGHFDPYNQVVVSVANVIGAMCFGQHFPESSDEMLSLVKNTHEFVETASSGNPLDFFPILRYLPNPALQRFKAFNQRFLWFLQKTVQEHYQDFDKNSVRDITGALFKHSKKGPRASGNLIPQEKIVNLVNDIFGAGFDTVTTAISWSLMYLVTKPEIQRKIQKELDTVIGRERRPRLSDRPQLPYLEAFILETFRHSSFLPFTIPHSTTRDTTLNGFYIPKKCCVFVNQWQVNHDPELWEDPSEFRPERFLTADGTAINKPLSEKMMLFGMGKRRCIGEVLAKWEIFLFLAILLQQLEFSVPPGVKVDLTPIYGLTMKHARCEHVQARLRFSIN
Procedure, shortened: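 Room-temperature CYP1A2 reaction with proluciferin substrate: compounds added from DMSO, 10 min preincubation, NADPH regeneration for 1 h. Luciferin detection reagent then added; luminescence recorded as RLU.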

[8] = target: Cytochrome P450 3A4 (Homo sapiens) (UniProt P08684); test: Cytochrome P450 Family 3 Subfamily A Member 4 (CYP3A4) small molecule antagonists: luciferase reporter qHTS assay (AID 1671201); also: nearly all actives have a fitted effect of over 50% in size; as to activity change, negative = inhibition: series mostly up to about 120 µM
Sequence of Cytochrome P450 3A4 (Homo sapiens) (P08684 whole entry, looked up): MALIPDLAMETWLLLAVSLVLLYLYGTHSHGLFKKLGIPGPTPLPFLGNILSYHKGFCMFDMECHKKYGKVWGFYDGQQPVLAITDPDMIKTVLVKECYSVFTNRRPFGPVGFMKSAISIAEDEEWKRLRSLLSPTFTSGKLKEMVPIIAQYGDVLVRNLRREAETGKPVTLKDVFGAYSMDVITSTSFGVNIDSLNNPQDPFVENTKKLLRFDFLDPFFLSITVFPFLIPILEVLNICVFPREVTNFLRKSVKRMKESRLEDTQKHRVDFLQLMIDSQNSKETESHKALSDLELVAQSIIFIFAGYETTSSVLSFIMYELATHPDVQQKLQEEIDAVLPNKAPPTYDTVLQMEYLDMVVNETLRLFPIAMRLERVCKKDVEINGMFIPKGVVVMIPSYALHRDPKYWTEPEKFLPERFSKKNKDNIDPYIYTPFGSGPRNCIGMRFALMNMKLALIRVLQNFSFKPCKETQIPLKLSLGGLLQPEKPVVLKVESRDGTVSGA
Procedure, shortened: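 Room-temperature assay throughout: 10 min compound–enzyme/substrate preincubation, 1 h reaction after NADPH regeneration solution, 20 min detection. Luciferin formed from proluciferin substrate is quantified by luminescence.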

[9] = target: Voltage-gated inwardly rectifying potassium channel KCNH2 (Homo sapiens) (UniProt Q12809); test: Human Ether-a-go-go-Related Gene (hERG) channel small molecule antagonists: fluorescence cell-based qHTS assay (AID 1671200); also: nearly all actives have a fitted effect of over 50% in size;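 as to activity change, negative = inhibition: hERG-expressing U2OS cells given a thallium stimulus after FluxOR II dye loading; series mostly up to about 77 µM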
Sequence of Voltage-gated inwardly rectifying potassium channel KCNH2 (Homo sapiens) (Q12809 whole entry, looked up): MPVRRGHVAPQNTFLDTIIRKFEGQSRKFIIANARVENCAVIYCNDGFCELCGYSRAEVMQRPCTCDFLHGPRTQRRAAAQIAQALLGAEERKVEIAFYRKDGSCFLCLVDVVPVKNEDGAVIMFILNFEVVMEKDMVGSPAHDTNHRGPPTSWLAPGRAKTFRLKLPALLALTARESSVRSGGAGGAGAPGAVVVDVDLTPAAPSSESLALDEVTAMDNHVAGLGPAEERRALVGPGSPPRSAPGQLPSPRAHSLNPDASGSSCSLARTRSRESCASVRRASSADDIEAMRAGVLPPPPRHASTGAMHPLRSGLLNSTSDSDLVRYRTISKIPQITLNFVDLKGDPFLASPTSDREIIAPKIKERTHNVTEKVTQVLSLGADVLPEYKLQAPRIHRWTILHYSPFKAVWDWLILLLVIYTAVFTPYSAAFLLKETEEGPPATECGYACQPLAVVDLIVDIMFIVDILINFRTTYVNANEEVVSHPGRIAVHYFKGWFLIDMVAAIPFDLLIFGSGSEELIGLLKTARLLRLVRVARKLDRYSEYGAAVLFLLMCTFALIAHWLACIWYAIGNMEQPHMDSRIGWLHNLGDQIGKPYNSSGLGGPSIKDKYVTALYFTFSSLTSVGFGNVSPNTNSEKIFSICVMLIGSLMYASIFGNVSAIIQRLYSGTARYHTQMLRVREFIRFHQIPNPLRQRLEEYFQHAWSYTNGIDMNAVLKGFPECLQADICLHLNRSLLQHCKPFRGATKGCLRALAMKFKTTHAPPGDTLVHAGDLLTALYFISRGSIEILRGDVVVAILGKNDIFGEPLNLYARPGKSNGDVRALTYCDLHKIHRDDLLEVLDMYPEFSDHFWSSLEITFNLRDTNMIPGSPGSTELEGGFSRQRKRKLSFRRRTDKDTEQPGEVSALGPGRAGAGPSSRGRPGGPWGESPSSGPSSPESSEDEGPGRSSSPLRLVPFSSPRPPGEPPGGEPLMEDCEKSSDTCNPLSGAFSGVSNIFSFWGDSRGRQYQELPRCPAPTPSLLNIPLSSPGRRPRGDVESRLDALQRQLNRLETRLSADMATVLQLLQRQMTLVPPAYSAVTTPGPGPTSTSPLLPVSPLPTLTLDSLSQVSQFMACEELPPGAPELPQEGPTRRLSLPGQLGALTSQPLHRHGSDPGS
Procedure, shortened: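 Cell line hERG-U2OS; dye FluxOR II, 1 h RT dark; Tl+ stimulus; ex 480/em 540 nm, read each second for 2 min.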
% is scaled to controls: 0 for no effect and ±100 for the full control effect; potency is read from the fitted curve at half-maximal effect.

CN(C)c1ccc(N)cc1
inactive: Potency [3]
active: Potency [1] 61.8 µM | Potency [2] 11 µM | Potency [4] 24.6 µM | Potency [5] 7.78 µM | Potency [6] 31 µM | Potency [7] 12.3 µM | Potency [8] 19.5 µM

CNC(C)(C)Cc1ccccc1
inactive: Potency [1] | Potency [2] | Potency [3] | Potency [5] | Potency [6] | Potency [7] | Potency [9] | Potency [8]
active: Potency [4] 9.77 µM

CC(C)N(C(=O)CCl)c1ccccc1
active: Potency [2] 20 µM | Potency [5] 39.9 µM
inactive: Potency [1] | Potency [3] | Potency [4] | Potency [7] | Potency [9]

CCCCON=O
inactive: Potency [1] | Potency [2] | Potency [3] | Potency [4] | Potency [6] | Potency [7] | Potency [9] | Potency [8]

CC(C)N(C(=O)SC/C(Cl)=C/Cl)C(C)C
active: Potency [6] 31.9 µM
inactive: Potency [1] | Potency [2] | Potency [3] | Potency [4]

O=C(NC(=O)c1c(F)cccc1F)Nc1ccc(Oc2ccc(C(F)(F)F)cc2Cl)cc1F
inactive: Potency [1] | Potency [2] | Potency [3] | Potency [4] | Potency [5] | Potency [7] | Potency [8]
active: Potency [6] 25.2 µM | Potency [9] 34.7 µM

Cc1c([N+](=O)[O-])cc2c(c1[N+](=O)[O-])C(C)(C)CC2(C)C
active: Potency [7] 8.94 µM
inactive: Potency [1] | Potency [2] | Potency [3] | Potency [4] | Potency [5] | Potency [8]

c1ccc(N=NNc2ccccc2)cc1
inactive: Potency [1] | Potency [2] | Potency [3]
active: Potency [4] 65.4 µM and 63.3 µM | Potency [5] 23.2 µM and 50.2 µM | Potency [6] 26 µM and 31.7 µM | Potency [7] 13.1 µM and 15.9 µM | Potency [8] 26 µM

Brc1cccc(-c2ccccc2)c1
inactive: Potency [1] | Potency [2] | Potency [3] | Potency [4] | Potency [5] | Potency [9] | Potency [8]
active: Potency [7] 12.7 µM

CCC[CH2][Sn]([CH2]CCC)([CH2]CCC)[O][Sn]([CH2]CCC)([CH2]CCC)[CH2]CCC
active: Potency [4] 0.155 µM | Potency [5] 0.981 µM | Potency [9] 1.7 µM
inactive: activity change, negative = inhibition [1] -1.88% [at 10.5 µM] | activity change, negative = inhibition [2] 2.81% [at 10.5 µM] | activity change, negative = inhibition [3] 0.495% [at 10.5 µM] | activity change, negative = inhibition [7] -6.75% [at 10.5 µM] | activity change, negative = inhibition [8] -17.7% [at 10.5 µM]

CCOP(=S)(OCC)SC(CCl)N1C(=O)c2ccccc2C1=O (configuration not stated)
active: Potency [1] 63.3 µM | Potency [2] 10 µM | Potency [3] 1.42 µM | Potency [4] 39.9 µM | Potency [5] 0.399 µM | Potency [6] 1.12 µM | Potency [7] 63.3 µM | Potency [8] 1.59 µM
inactive: Potency [9]

CSSC
active: Potency [5] 80.6 µM
inactive: Potency [1] | Potency [2] | Potency [3] | Potency [4] | Potency [9]

CC(C)Br
active: Potency [5] 35.7 µM | Potency [6] 40 µM
inactive: Potency [1] | Potency [2] | Potency [3] | Potency [4] | Potency [9] | Potency [8]

CCOP(=O)(OCC)Oc1cc(C)nc(C(C)C)n1
inactive: Potency [4] | Potency [6] | Potency [9] | Potency [8]
active: Potency [1] 5.67 µM | Potency [2] 0.714 µM | Potency [3] 25.3 µM | Potency [7] 35.8 µM

CCN(CC)CCN1C(=O)CN=C(c2ccccc2F)c2cc(Cl)ccc21
active: Potency [9] 3.79 µM
inactive: Potency [1] | Potency [2] | Potency [3] | Potency [5] | Potency [7]

Nc1c(Cl)c(Cl)c(Cl)c(Cl)c1Cl
active: Potency [7] 1.3 µM
inactive: Potency [1] | Potency [2] | Potency [3] | Potency [5] | Potency [6] | Potency [9]

O=P(Cl)(Cl)Cl
inactive: Potency [1] | Potency [2] | Potency [3] | Potency [4] | Potency [6] | Potency [9] | Potency [8]
active: Potency [7] 23.9 µM

CCN(CC)Cc1nccn1-c1ccc([N+](=O)[O-])cc1C(=O)c1ccccc1Cl
active: Potency [4] 3.09 µM | Potency [9] 5.35 µM
inactive: Potency [1] | Potency [2] | Potency [3] | Potency [6]

COc1cnc(OC)n2nc(NS(=O)(=O)c3c(OCC(F)F)cccc3C(F)(F)F)nc12
inactive: Potency [1] | Potency [2] | Potency [3] | Potency [4] | Potency [9]
active: Potency [6] 35.6 µM

CNC(=O)CSP(=O)(OC)OC
inactive: Potency [1] | Potency [2] | Potency [3] | Potency [5] | Potency [6] | Potency [9]

CC(Cc1ccc(OCC(=O)O)cc1)NCC(O)c1csc(C(F)(F)F)n1 (configuration not stated)
inactive: Potency [1] | Potency [2] | Potency [3] | Potency [5] | Potency [6] | Potency [9] | Potency [8]
active: Potency [7] 35.6 µM

Clc1c(Cl)c(Cl)c(Cl)c(Cl)c1Cl
inactive: activity change, negative = inhibition [1] -1.5% [at 10.5 µM] | activity change, negative = inhibition [2] 3.1% [at 10.5 µM] | activity change, negative = inhibition [3] 0% [at 10.5 µM] | activity change, negative = inhibition [4] -7.24% [at 10.5 µM] | activity change, negative = inhibition [6] -2.13% [at 10.5 µM] | activity change, negative = inhibition [7] -10.9% [at 10.5 µM] | activity change, negative = inhibition [9] 10.1% [at 6.97 µM] | activity change, negative = inhibition [8] 4.21% [at 10.5 µM]

COC(=O)C(C)N(C(=O)c1ccco1)c1c(C)cccc1C (configuration not stated)
inactive: Potency [1] | Potency [2] | Potency [3] | Potency [4] | Potency [9] | Potency [8]
active: Potency [6] 31.7 µM

O=C(O)CCCCCCNC1c2ccccc2CCc2ccccc21
inactive: Potency [1] | Potency [2] | Potency [3] | Potency [5] | Potency [6] | Potency [7] | Potency [9]
